In PubChem BioAssay (NCI):
About 83,000 compounds went through this panel and 20% of them were active in at least one assay; those are over-represented in the sample as a whole.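 Interpretation: 100, growth as untreated; towards 0, rising growth inhibition; 0, no net growth; 0 to -100, cell death. Compounds scoring below 10 were considered active.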 Values without a mark were called inactive. Calls of active or inactive are those of the source.

Experiments:
Test in all cases: NCI-60 one-dose screen, 48 h (100 = growth as untreated, 0 = no growth, -100 = all killed)
Conditions in all cases: 10 µM unless noted
[1] = system: SR leukemia
[2] = system: RPMI-8226 leukemia
[3] = system: OVCAR-8 ovarian
[4] = system: OVCAR-5 ovarian
[5] = system: OVCAR-4 ovarian
[6] = system: SK-OV-3 ovarian
[7] = system: IGROV1 ovarian
[8] = system: OVCAR-3 ovarian
[9] = system: HS 578T breast
[10] = system: NCI/ADR-RES ovarian

Row | SMILES | growth [1] | growth [2] | growth [3] | growth [4] | growth [5] | growth [6] | growth [7] | growth [8] | growth [9] | growth [10]
1 | Cc1cnc2nc(-c3ccc(N(C)C)cc3)cn2c1 | 100% | 117% | 103% | 78.4% | 118% | 119% | -14.9% (active) | 107% | 109% | 85.9%
2 | C[C@H](C(=O)N[C@@H](Cc1ccc(-c2ccccc2)cc1)C(=O)NC1CC(C)(C)NC(C)(C)C1)c1ccc(-c2ccccc2)c(F)c1 | -27.5% (active) | -43.6% (active) | -49.9% (active) | -48.9% (active) | -27.4% (active) | -17.1% (active) | -36.8% (active) | -92.1% (active) | -31.6% (active) | 60.4%
3 | C[C@@H]1[C@H]2[C@H](C=C3[C@@H]4CC[C@H]5Cc6nc7c(nc6C[C@]5(C)[C@H]4C[C@@H](O)[C@@]32C)C[C@@H]2CC[C@H]3C4=C[C@@H]5O[C@@]6(CC[C@](C)(CO)O6)[C@@H](C)[C@@]5(O)[C@@]4(C)[C@H](O)C[C@@H]3[C@@]2(C)C7)O[C@]12CCC(C)(C)O2 | 2.45% (active) | -29.9% (active) | 50.9% | 8.43% (active) | 55.5% | 9.45% (active) | 38.6% | 50% | -4.77% (active) | 54%
4 | COc1ccc2c(c1)sc1nc(-c3ccc(Br)cc3)cn12 | 120% | 112% | 102% | 101% | 100% | 117% | -23.9% (active) | 122% | 125% | 92.4%
5 | CCN(CC)c1ccc(N=C2C=CC(=O)C=C2NC(C)=O)cc1 | 110% | 89.8% | 94% | 108% | 104% | 86.9% | 96.7% | 74.2% | 104% | 105%
6 | Nc1ccn(C2O[C@H](CO)[C@@H](O)[C@@H]2O)c(=O)n1 (stereo not given in full) | 9.93% (active) | 64.4% | 34% | 70.1% | 83.4% | 55.6% | 51.9% | 67.6% | 107% | 34.6%
7 | CC1=C([Se]CC(OC(=O)[C@@H](CSSC(C)(C)C)NC(=O)C(C)(C)C)C(=O)NCCCCCC(=O)OCc2ccccc2)C(=O)c2ccccc2C1=O (stereo not given in full) | 29.2% | -11% (active) | 8.55% (active) | -28.7% (active) | 14.5% | -17.5% (active) | -60.9% (active) | 1.96% (active) | 13.6% | -12.4% (active)
8 | CCOc1nc(-c2ccco2)n2nc(-c3ccco3)cc2n1 | 123% | 84.4% | 97% | 108% | 87.2% | 110% | 106% | 122% | 95.7% | 99.5%
9 | c1ccc2c(-c3nc4ccccc4[nH]3)cccc2c1 | 12.5% | 33.2% | 47.4% | 62.9% | 77.3% | 30.8% | 44.1% | 12.2% | 44.5% | -16.2% (active)
10 | NC(=O)c1cc(Br)cc(Br)c1NS(=O)(=O)c1ccccc1 | 101% | 97.2% | 114% | 108% | 95.8% | 102% | 94.9% | 106% | 105% | 103%
11 | O=C1CSC(c2ccccc2O)N1c1nnc(Cn2ccnc2)o1 (stereo not given) | 43.9% | 36.1% | 58.8% | 97.2% | 64.4% | 74.2% | 67.7% | 37.8% | 80.6% | 26%
12 | COc1cccc2c1C(=O)c1c(O)c3c(c(O)c1C2=O)C[C@@](O)(C(C)=O)C[C@@H]3O[C@H]1C[C@H](N)[C@H](O)[C@H](C)O1 | -5.17% (active) | -22.9% (active) | -6.3% (active) | 2.15% (active) | -16.8% (active) | 7.97% (active) | -10.2% (active) | -18.7% (active) | -17.6% (active) | 11.8%
13 | CCCCCCCCCCOC(C)=O | 98.6% | 99.1% | 101% | 101% | 103% | 110% | 96.2% | 110% | 101% | 111%
